Records with an inconclusive call do not appear. The source made the active and inactive calls. Unless noted, the call rests on the fitted dose curve.
Key:
[1] = qHTS assay to identify small molecule antagonists of the vitamin D receptor (VDR) signaling pathway - cell viability counter screen (AID 743225; active means well fitted curve in the direction sought with a large enough effect in the repeat runs; an effect the other way counts as inactive or inconclusive; further: on the % scale 0 is the no-effect control and ±100 the full control effect; nearly all actives have a fitted effect of over 50% in size)
How it was run: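 Same-well multiplex: following 16 h treatment of HEK 293T cells carrying a UAS-driven beta-lactamase reporter with compound and agonist (3 nM final), and a 2 h FRET substrate step, CellTiter-Glo was added and luminescence read after 30 min.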

[2] = qHTS assay to identify small molecule agonists of the NFkB signaling pathway (AID 1159509; active means well fitted curve in the direction sought with a large enough effect in the signal ratio in the repeat runs, not every such curve was filed as active; the % refers to the signal ratio; further: series mostly up to about 61 µM; on the % scale 0 is the no-effect control and ±100 the full control effect)
How it was run: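 ME-180 NFkB-bla, 2,000 cells/well, overnight plating; cpd pinned in DMSO, 5 h 37 C; B/G FRET substrate 1.5 h RT; ex 405, em 460/530 nm.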

[3] = qHTS assay to identify small molecule agonists of the endoplasmic reticulum stress response signaling pathway (AID 1159516; active means well fitted activation curve with a large enough effect in the signal ratio in the repeat runs, not every such curve was filed as active; the % refers to the signal ratio; further: on the % scale 0 is the no-effect control and ±100 the full control effect)
How it was run: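 CellSensor ESRE-bla HeLa cells, carrying a beta-lactamase reporter driven by the ER stress response element, were plated overnight and exposed to compounds for 5 hr at 37 C. Reporter activity was read as FRET substrate fluorescence after 2 hr at room temperature.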

[4] = qHTS assay to identify small molecule agonists of the endoplasmic reticulum stress response signaling pathway - cell viability counter screen (AID 1159517); further: series mostly up to about 61 µM; on the % scale 0 is the no-effect control and ±100 the full control effect; nearly all actives have a fitted effect of over 50% in size
How it was run: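 CellTiter-Glo was added to wells already read for beta-lactamase FRET, and luminescence was recorded 30 min later. Cells: ESRE-bla HeLa, 1,500 per well, compound exposure 5 hr at 37 C.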

[5] = qHTS assay to identify small molecule antagonists of the retinoid-related orphan receptor gamma (ROR-gamma) signaling pathway - cell viability counter screen (AID 1159520; active means well fitted curve in the direction sought with a large enough effect in the repeat runs; an effect the other way counts as inactive or inconclusive; further: on the % scale 0 is the no-effect control and ±100 the full control effect; nearly all actives have a fitted effect of over 50% in size)
How it was run: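 Tet-on ROR gamma CHO cells (1,000/well) were plated 4 hr, given compounds in DMSO for 2 hr at 37 C, then induced with 1 uM final doxycycline for 16 hr. Viability was read as ATP by CellTiter-Glo luminescence after 30 min.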

[6] = molecular target: Nuclear receptor ROR-gamma (Homo sapiens) (UniProt P51449); assay: qHTS assay to identify small molecule antagonists of the retinoid-related orphan receptor gamma (ROR-gamma) signaling pathway (AID 1159521; active means well fitted curve in the direction sought with a large enough effect in the repeat runs; an effect the other way counts as inactive or inconclusive;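 further: CHO cells with doxycycline inducible ROR-gamma driving an RORE luciferase reporter; top concentration of the series differs between compounds; on the % scale 0 is the no-effect control and ±100 the full control effect; nearly all actives have a fitted effect of over 50% in size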)
How it was run: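 Inducible-expression reporter assay: doxycycline (1 uM final) switched on RORγ in CHO cells bearing a ROR response element-luciferase construct, with test compounds present from 2 h beforehand. Decreased luminescence after 16 h defined antagonist activity.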

[7] = qHTS assay to identify small molecule agonists of the AP-1 signaling pathway - cell viability counter screen (AID 1159525); further: nearly all actives have a fitted effect of over 55% in size
How it was run: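 ME-180 AP-1-bla, 2500 cells/well, Opti-MEM + 0.5% dialyzed FBS; overnight 37 °C; cpd 15-pt titration, 5 h 37 °C; CellTiter-Glo 30 min RT; luminescence read; normalised to TOAB and DMSO controls.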

[8] = qHTS assay to identify small molecule agonists of the AP-1 signaling pathway (AID 1159526); further: on the % scale 0 is the no-effect control and ±100 the full control effect
[9] = molecular target: Retinoic acid receptor RXR-alpha (Homo sapiens) (UniProt P19793); assay: qHTS assay to identify small molecule agonists of the RXR signaling pathway (AID 1159527); further: on the % scale 0 is the no-effect control and ±100 the full control effect; nearly all actives have a fitted effect of over 35% in size
Sequence of Retinoic acid receptor RXR-alpha (Homo sapiens) (P19793 whole entry, looked up): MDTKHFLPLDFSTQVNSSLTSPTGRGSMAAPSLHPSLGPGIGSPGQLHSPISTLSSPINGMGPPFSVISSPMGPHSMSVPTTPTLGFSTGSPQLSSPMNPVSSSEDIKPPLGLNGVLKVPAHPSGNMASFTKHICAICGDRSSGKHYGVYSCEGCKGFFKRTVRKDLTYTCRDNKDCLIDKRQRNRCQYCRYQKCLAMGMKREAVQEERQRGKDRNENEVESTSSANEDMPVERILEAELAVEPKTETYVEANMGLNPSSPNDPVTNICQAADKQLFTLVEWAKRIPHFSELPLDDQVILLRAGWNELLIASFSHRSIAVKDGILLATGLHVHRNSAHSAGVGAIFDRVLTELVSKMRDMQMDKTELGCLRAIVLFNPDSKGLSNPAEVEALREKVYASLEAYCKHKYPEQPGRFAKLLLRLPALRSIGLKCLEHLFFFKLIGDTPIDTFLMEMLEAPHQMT
How it was run: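 Compounds in DMSO were added to RXR-alpha-UAS-bla HEK 293T cells kept in 2% charcoal-stripped serum, and incubated 16 hr at 37 C with 5% CO2. Reporter signal came from a 2 hr B/G FRET substrate step.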

[10] = qHTS assay to identify small molecule agonists of the NFkB signaling pathway - cell viability counter screen (AID 1159515); further: series mostly up to about 61 µM; on the % scale 0 is the no-effect control and ±100 the full control effect; nearly all actives have a fitted effect of over 55% in size
How it was run: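 NFkB-bla ME-180 cells, 2,000/well, were plated overnight at 37 C, 5% CO2, then exposed to compounds in DMSO for 5 hr. After the bla FRET read, CellTiter-Glo was added to the same wells; luminescence was read after 30 min at room temperature.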

O=[N+]([O-])c1ccc(CCO)cc1
inactive: outcome [1] | outcome [2] | outcome [3] | outcome [4] | Potency [5] | Potency [6] | outcome [7] | Potency [8] | Potency [9]

CCN1CCN(c2cc3c(cc2F)c(=O)c(C(=O)O)cn3C2CC2)CC1
inactive: outcome [1] | outcome [2] | outcome [3] | outcome [4] | Potency [5] | Potency [6] | outcome [7] | Potency [8]

CC(C)N1C(=O)c2ccccc2C1=O
inactive: outcome [1] | outcome [2] | outcome [3] | outcome [4] | Potency [5] | Potency [6] | outcome [7] | Potency [8] | Potency [9]

CN(C)N=Nc1ccccc1
inactive: outcome [1] | outcome [2] | outcome [3] | outcome [4] | Potency [5] | Potency [6] | outcome [7] | Potency [8] | Potency [9]

C=C(C)[C@H]1CC=C(C)CC1
inactive: outcome [1] | outcome [10] | outcome [3] | outcome [4] | Potency [5] | outcome [7] | Potency [8]

NCCNC(=O)c1ccc(Cl)cn1
inactive: outcome [2] | outcome [3] | outcome [4] | Potency [6] | Potency [8] | Potency [9]

NCCN1CCNC1=O
inactive: outcome [2] | outcome [3] | outcome [4] | Potency [6] | outcome [7] | Potency [8] | Potency [9]

N#CCc1ccccc1[N+](=O)[O-]
inactive: outcome [1] | outcome [2] | outcome [3] | outcome [4] | Potency [6] | outcome [7] | Potency [8] | Potency [9]

NCC[C@H](O)C(=O)N[C@@H]1C[C@H](N)[C@@H](O[C@H]2O[C@H](CN)[C@@H](O)[C@H](O)[C@H]2O)[C@H](O)[C@H]1O[C@H]1O[C@H](CO)[C@@H](O)[C@H](N)[C@H]1O
inactive: viability change, negative = cytotoxic [1] 0.0036% [at 0.628 µM] | activation [2] 0.167% [at 0.628 µM] | activation [3] -0.818% [at 0.628 µM] | activity change, negative = cytotoxicity [4] 6.85% [at 0.628 µM] | activity, negative = cytotoxicity [5] 3.36% [at 0.349 µM] | activity change, negative = inhibition [6] 19% [at 0.35 µM] | viability change, negative = cytotoxic [7] 8.93% [at 0.29 µM] | activation [8] 12.3% [at 0.29 µM] | activation [9] 7.2% [at 0.29 µM]

C=CC(=O)OCCCCCC
inactive: outcome [10] | outcome [3] | outcome [4] | Potency [5] | Potency [8] | Potency [9]

COc1cc(C)cc(O)c1
inactive: outcome [1] | outcome [2] | outcome [3] | outcome [4] | Potency [5] | Potency [6] | outcome [7] | Potency [8] | Potency [9]

Nc1cc(N)cc(C(=O)O)c1
inactive: outcome [1] | outcome [2] | outcome [3] | outcome [4] | Potency [5] | Potency [6] | outcome [7] | Potency [8] | Potency [9]

C[C@H]1O[C@@H](n2cc(F)c(=O)[nH]c2=O)[C@H](O)[C@@H]1O
inactive: outcome [1] | outcome [2] | outcome [3] | outcome [4] | Potency [6] | outcome [7] | Potency [8]

O=C(O)c1ccc[n+]([O-])c1
inactive: outcome [1] | outcome [2] | outcome [3] | outcome [4] | Potency [5] | Potency [6] | Potency [8] | Potency [9]

N[C@@H](CS)C(=O)O
inactive: outcome [2] | outcome [3] | outcome [4] | Potency [5] | Potency [6] | outcome [7] | Potency [8] | Potency [9]

C=C(C)C(=O)NCCCN(C)C
inactive: outcome [1] | outcome [2] | outcome [3] | outcome [4] | Potency [6] | outcome [7] | Potency [8] | Potency [9]

COc1ccc(N=[N+]([O-])c2ccc(OC)cc2)cc1
inactive: outcome [1] | outcome [2] | outcome [3] | outcome [4] | Potency [5] | Potency [6] | outcome [7] | Potency [8] | Potency [9]

CC/C=C\CCCCO
inactive: outcome [1] | outcome [2] | outcome [3] | outcome [4] | Potency [5] | Potency [6] | outcome [7] | Potency [8] | Potency [9]

CC(C)(O)C(=O)c1ccc(OCCO)cc1
inactive: outcome [1] | outcome [2] | outcome [3] | outcome [4] | Potency [5] | Potency [6] | Potency [8] | Potency [9]

Nc1nc(F)nc2c1ncn2[C@@H]1O[C@H](CO)[C@@H](O)[C@@H]1O
inactive: outcome [1] | outcome [2] | outcome [3] | outcome [4] | Potency [5] | Potency [6] | outcome [7] | Potency [8] | Potency [9]

CC(C)c1cccc(O)c1
inactive: outcome [1] | outcome [2] | outcome [3] | outcome [4] | Potency [5] | Potency [6] | outcome [7] | Potency [8] | Potency [9]

C=C(C)C(=O)OCCC(C)OC(=O)C(=C)C (stereo unspecified)
inactive: outcome [1] | outcome [2] | outcome [3] | outcome [4] | Potency [5] | Potency [6] | Potency [8]

COc1nc(C)nc(N)n1
inactive: outcome [1] | outcome [2] | outcome [3] | outcome [4] | Potency [5] | Potency [6] | outcome [7] | Potency [8] | Potency [9]

O=Cc1ccccc1[N+](=O)[O-]
inactive: outcome [1] | outcome [2] | outcome [3] | outcome [4] | Potency [5] | Potency [6] | outcome [7] | Potency [8]

NC(N)=NS(=O)(=O)c1ccc(N)cc1
inactive: outcome [1] | outcome [2] | outcome [3] | outcome [4] | Potency [5] | Potency [6] | outcome [7] | Potency [8] | Potency [9]

CC1(C)OC(=O)Nc2ccc(Br)cc21
inactive: outcome [2] | outcome [3] | outcome [4] | Potency [6] | outcome [7] | Potency [8] | Potency [9]

CC(=O)O[C@H](CC(=O)[O-])C[N+](C)(C)C
inactive: outcome [1] | outcome [2] | outcome [3] | outcome [4] | Potency [5] | Potency [6] | outcome [7] | Potency [8] | Potency [9]

CCCCCCCCCCCCCCCCCC(=O)OCCCCCCCCCCCCCC(C)C
inactive: outcome [2] | outcome [3] | outcome [4] | Potency [5] | Potency [6] | outcome [7] | Potency [8] | Potency [9]

CC1=CCC2C(C1)C2(C)C (stereo unspecified)
inactive: outcome [1] | outcome [2] | outcome [3] | outcome [4] | Potency [6] | Potency [8] | Potency [9]

Cc1onc(-c2ccccc2)c1-c1ccc(S(N)(=O)=O)cc1
inactive: outcome [1] | outcome [2] | outcome [3] | outcome [4] | Potency [6] | outcome [7] | Potency [8]

CCCCCCCCC=O
inactive: outcome [1] | outcome [10] | outcome [3] | outcome [4] | Potency [5] | Potency [6] | outcome [7] | Potency [8]

CCCOCC(C)OCC(C)O (stereo unspecified)
inactive: outcome [1] | outcome [2] | outcome [3] | outcome [4] | Potency [5] | Potency [6] | outcome [7] | Potency [8] | Potency [9]

Cc1nccn1CC1CCc2c(c3ccccc3n2C)C1=O (stereo unspecified)
inactive: outcome [1] | outcome [2] | outcome [3] | outcome [4] | Potency [5] | Potency [6] | Potency [8]

CCN1CCCC(OC(=O)C(c2ccccc2)c2ccccc2)C1 (stereo unspecified)
inactive: outcome [1] | outcome [2] | outcome [3] | outcome [4] | Potency [5] | Potency [6] | Potency [8]

CCCCCCCCCCC1CO1 (stereo unspecified)
inactive: outcome [1] | outcome [2] | outcome [3] | outcome [4] | Potency [5] | Potency [6] | Potency [8] | Potency [9]

From PubChem BioAssay (Tox21)
